# Reference: PubChem BioAssay (NCI)
# About 83,000 compounds went through this panel and 20% of them were active in at least one assay; those are over-represented in the sample as a whole.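 Cells were grown in 96-well plates and exposed to the test compound at a single concentration for 48 hours; results are reported as percent growth, with values below 10 considered active.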 A number with no mark means an inactive call. Active and inactive are the calls of the source.
# Test system: NCI-H23 lung
# Assay: NCI-60 one-dose screen, 48 h (100 = growth as untreated, 0 = no growth, -100 = all killed)
# Conditions: 10 µM unless noted
row,Structure (SMILES),growth
1,Cc1cccc(-c2nc(Nc3ccc4ncsc4c3)c3ccccc3n2)n1,57.8%
2,COc1ccc(-c2cc(-c3ccccc3)nc(N3CCN(CCNc4ccnc5cc(Cl)ccc45)CC3)n2)cc1,14.8%
3,N#Cc1cccc(C2C3=C(COC3=O)N(CCO)c3cc4c(cc32)OCO4)c1 (stereo not given),44%
4,CCN1C(=O)N(CC)C2C1NC(=S)N2/N=C/c1ccc(OC)cc1 (stereo not given),74.9%
5,Nc1[nH]c(=S)nc2oc(-c3ccccc3)c(-c3ccccc3)c12,94.5%
6,N=C(N)c1ccc(-c2ccc(-c3cc(Cl)cc(Cl)c3)s2)nc1,75.5%
7,c1ccc2c(c1)CCCc1nnc3nc4ccccc4n3c1-2,46.7%
8,Nc1[nH]n2cc(-c3ccc(F)cc3)nc2c1N=Nc1ccc(S(N)(=O)=O)cc1,80.9%
9,CNC(C)[C@H]1CCC2C3CC=C4C(=O)[C@@H](NC(=O)C=C(C)C)CC[C@]4(C)C3CC[C@@]21C (stereo not given in full),30.1%
10,COc1ccc2c(c1)/C(=N/c1n[nH]c(=S)s1)C(=O)N2,93%
11,Cc1ccc(-c2nc(SCc3nc4cc(Cl)c(Cl)cc4[nH]3)[nH]c(=O)c2C#N)cc1,99.2%
12,COc1ccc2c(c1)c(/C(O)=C1\COC(=O)C1=O)cn2Cc1ccc(F)cc1,110%
13,O=C1/C(=C2\SC(=S)N(C3CC3)C2=O)SC(=S)N1C1CC1,96.7%
14,C#CC#CC#CC#CC#CC#CC#CC#CCC1OC[C@H](COC(=O)O[C@@H](C(=O)O[C@H]2C[C@@]3(O)[C@@H](OC(=O)c4ccccc4)[C@@H]4[C@]5(OC(C)=O)CO[C@@H]5C[C@H](O)[C@@]4(C)C(=O)[C@H](OC(C)=O)C(=C2C)C3(C)C)[C@@H](NC(=O)c2ccccc2)c2ccccc2)O1 (stereo not given in full),32.9%
15,Cc1nnc(-c2ccc3c(c2)nc(/C=C/c2ccccc2)n3C2CCCCC2)o1,88.3%
16,Nc1nc(N)c2c(n1)NC(c1ccc(Cl)cc1)C1CCc3ccccc3C1=N2 (stereo not given),47.2%
17,Fc1ccc(Cn2cc(CSc3nc4ccccc4o3)nn2)cc1,106%
18,CC(C)(C)c1cc(Cl)c(O)c(CNCCO)c1,112%
19,Nc1nc2c(c3ncccc13)C(c1cccc(Cl)c1)Cc1ncccc1-2 (stereo not given),39.7%
20,COc1ccc(C(=O)N2c3ccccc3Sc3ccccc32)c(C(F)(F)F)c1,24.4%

row,Structure (SMILES),growth
1,Cc1ccc(C(=O)c2ccc(CC(=O)NN3C(=O)c4ccccc4C3=O)n2C)cc1,100%
2,C=C1C(=O)O[C@H]2[C@H]1CC/C(Cn1cc(CCC)nn1)=C\CC[C@@]1(C)O[C@@H]21,41.1%
3,O=C(/C=C/c1ccccc1)c1ccc(Nc2nc(Nc3ccc(F)cc3)nc(Nc3ccc(Cl)cc3)n2)cc1,83.9%
4,N#Cc1cccc(C2C3=C(COC3=O)N(CCO)c3cc4c(cc32)CCC4)c1 (stereo not given),23.3%
5,CCN1C(=O)N(CC)C2Nn3c(s/c(=C\c4ccccc4Br)c3=O)=NC21 (stereo not given),25.6%
6,Cc1ccc(C=C2C(=O)NC(=O)NC2=O)cc1,102%
7,Cc1cccc(N2CCC(=O)NC2=S)c1,98.5%
8,N#C/C(=C\c1ccc(-c2cccc(C(F)(F)F)c2)o1)c1ccccc1,79.7%
9,N#C/C(=C\c1ccc([N+](=O)[O-])cc1)n1nnc2cc(F)c(F)cc21,34.6%
10,CC/C=C\CCC/C=C1/C(=O)C=C[C@@H]1C/C=C\CCCC(=O)OC,34.9%
11,CN(C)c1ccc(/C=C(\C#N)c2cc3ccccc3[nH]2)cc1,28.4%
12,O=C(Nc1ccc(Br)cc1)C1=NCCCCN1,85.1%
13,CNC(=O)c1cc(Oc2cccc3nc(NC(=O)Nc4cc(C(F)(F)F)ccc4Cl)ccc23)ccn1,80%
14,COc1cccc(CCNc2ncnc3c2ncn3Cc2nnc3c4ccccc4c(Cl)nn23)c1,70.1%
15,CCOC(=O)c1c(C)nc2c(c1N)/C(=C/c1ccc(OC)cc1)C(=O)N2Cc1ccccc1,59.2%
16,O=S(=O)(NCCNc1nccc(-c2c(-c3ccc(F)c(O)c3)nc3sccn23)n1)c1ccc(F)cc1,36.6%
17,S=C(c1ccc2c(c1)OCO2)N1CCN(c2cccc(Cl)c2)CC1,35%
18,CN1CCN(CCOc2ccc(-c3cnc4c(-c5ccc(F)cc5)cnn4c3)cc2)CC1,67%
19,O=C(Cc1ccc(/C=C/C(=O)c2ncc[nH]2)cc1)Nc1cc(C(F)(F)F)cc(C(F)(F)F)c1,93.9%
20,CCN(CC)c1ccc(/C=N/NC(=O)Cc2ccc(Nc3ccnc(C(F)(F)F)c3)cc2)c(O)c1,19.1%

# Test system: NCI-H226 lung
# Assay: as above
# Conditions: 10 µM unless noted
row,Structure (SMILES),growth
1,Cc1cccc(-c2nc(Nc3ccc4ncsc4c3)c3ccccc3n2)n1,84.9%
2,COc1ccc(-c2cc(-c3ccccc3)nc(N3CCN(CCNc4ccnc5cc(Cl)ccc45)CC3)n2)cc1,67.5%
3,N#Cc1cccc(C2C3=C(COC3=O)N(CCO)c3cc4c(cc32)OCO4)c1 (stereo not given),74.9%
4,CCN1C(=O)N(CC)C2C1NC(=S)N2/N=C/c1ccc(OC)cc1 (stereo not given),78.8%
5,Nc1[nH]c(=S)nc2oc(-c3ccccc3)c(-c3ccccc3)c12,107%
6,N=C(N)c1ccc(-c2ccc(-c3cc(Cl)cc(Cl)c3)s2)nc1,93.7%
7,c1ccc2c(c1)CCCc1nnc3nc4ccccc4n3c1-2,51.2%
8,Nc1[nH]n2cc(-c3ccc(F)cc3)nc2c1N=Nc1ccc(S(N)(=O)=O)cc1,88.4%
9,CNC(C)[C@H]1CCC2C3CC=C4C(=O)[C@@H](NC(=O)C=C(C)C)CC[C@]4(C)C3CC[C@@]21C (stereo not given in full),46.5%
10,COc1ccc2c(c1)/C(=N/c1n[nH]c(=S)s1)C(=O)N2,96.8%
11,Cc1ccc(-c2nc(SCc3nc4cc(Cl)c(Cl)cc4[nH]3)[nH]c(=O)c2C#N)cc1,103%
12,COc1ccc2c(c1)c(/C(O)=C1\COC(=O)C1=O)cn2Cc1ccc(F)cc1,90.4%
13,O=C1/C(=C2\SC(=S)N(C3CC3)C2=O)SC(=S)N1C1CC1,95.5%
14,C#CC#CC#CC#CC#CC#CC#CC#CCC1OC[C@H](COC(=O)O[C@@H](C(=O)O[C@H]2C[C@@]3(O)[C@@H](OC(=O)c4ccccc4)[C@@H]4[C@]5(OC(C)=O)CO[C@@H]5C[C@H](O)[C@@]4(C)C(=O)[C@H](OC(C)=O)C(=C2C)C3(C)C)[C@@H](NC(=O)c2ccccc2)c2ccccc2)O1 (stereo not given in full),50.7%
15,Cc1nnc(-c2ccc3c(c2)nc(/C=C/c2ccccc2)n3C2CCCCC2)o1,104%
16,Nc1nc(N)c2c(n1)NC(c1ccc(Cl)cc1)C1CCc3ccccc3C1=N2 (stereo not given),60.2%
17,Fc1ccc(Cn2cc(CSc3nc4ccccc4o3)nn2)cc1,92.8%
18,CC(C)(C)c1cc(Cl)c(O)c(CNCCO)c1,98.5%
19,Nc1nc2c(c3ncccc13)C(c1cccc(Cl)c1)Cc1ncccc1-2 (stereo not given),75.8%
20,COc1ccc(C(=O)N2c3ccccc3Sc3ccccc32)c(C(F)(F)F)c1,13.1%

row,Structure (SMILES),growth
1,Cc1ccc(C(=O)c2ccc(CC(=O)NN3C(=O)c4ccccc4C3=O)n2C)cc1,97.8%
2,C=C1C(=O)O[C@H]2[C@H]1CC/C(Cn1cc(CCC)nn1)=C\CC[C@@]1(C)O[C@@H]21,-37.4% (active)
3,O=C(/C=C/c1ccccc1)c1ccc(Nc2nc(Nc3ccc(F)cc3)nc(Nc3ccc(Cl)cc3)n2)cc1,96.1%
4,N#Cc1cccc(C2C3=C(COC3=O)N(CCO)c3cc4c(cc32)CCC4)c1 (stereo not given),28.4%
5,CCN1C(=O)N(CC)C2Nn3c(s/c(=C\c4ccccc4Br)c3=O)=NC21 (stereo not given),57.5%
6,Cc1ccc(C=C2C(=O)NC(=O)NC2=O)cc1,105%
7,Cc1cccc(N2CCC(=O)NC2=S)c1,97.3%
8,N#C/C(=C\c1ccc(-c2cccc(C(F)(F)F)c2)o1)c1ccccc1,77.4%
9,N#C/C(=C\c1ccc([N+](=O)[O-])cc1)n1nnc2cc(F)c(F)cc21,-1.27% (active)
10,CC/C=C\CCC/C=C1/C(=O)C=C[C@@H]1C/C=C\CCCC(=O)OC,77%
11,CN(C)c1ccc(/C=C(\C#N)c2cc3ccccc3[nH]2)cc1,70.8%
12,O=C(Nc1ccc(Br)cc1)C1=NCCCCN1,93.1%
13,CNC(=O)c1cc(Oc2cccc3nc(NC(=O)Nc4cc(C(F)(F)F)ccc4Cl)ccc23)ccn1,99.1%
14,COc1cccc(CCNc2ncnc3c2ncn3Cc2nnc3c4ccccc4c(Cl)nn23)c1,66.6%
15,CCOC(=O)c1c(C)nc2c(c1N)/C(=C/c1ccc(OC)cc1)C(=O)N2Cc1ccccc1,86.1%
16,O=S(=O)(NCCNc1nccc(-c2c(-c3ccc(F)c(O)c3)nc3sccn23)n1)c1ccc(F)cc1,83.6%
17,S=C(c1ccc2c(c1)OCO2)N1CCN(c2cccc(Cl)c2)CC1,34.2%
18,CN1CCN(CCOc2ccc(-c3cnc4c(-c5ccc(F)cc5)cnn4c3)cc2)CC1,104%
19,O=C(Cc1ccc(/C=C/C(=O)c2ncc[nH]2)cc1)Nc1cc(C(F)(F)F)cc(C(F)(F)F)c1,103%
20,CCN(CC)c1ccc(/C=N/NC(=O)Cc2ccc(Nc3ccnc(C(F)(F)F)c3)cc2)c(O)c1,19.4%
